Common to all, as to assay: universal protein binding microarray (PBM); transcription factors of Arabidopsis thaliana; high values mean tight binding
For one test, the target named is T1, GST-ANAC092(1-176) (Arabidopsis thaliana, UniProt Q9FKA0 1-176).
T1 sequence: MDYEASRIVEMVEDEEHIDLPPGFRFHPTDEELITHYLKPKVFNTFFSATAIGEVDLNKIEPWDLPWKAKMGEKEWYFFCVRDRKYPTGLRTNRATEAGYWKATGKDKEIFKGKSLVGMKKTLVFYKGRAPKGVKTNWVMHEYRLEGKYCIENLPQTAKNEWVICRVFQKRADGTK
Conditions: protein: recombinant; tags: GST; chain copies: 2; dsDNA, one strand shown. The method, boiled down: (§1)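 Binding is expressed as the normalised enrichment score (E-score). Proteins carrying a GST tag, whether NAC-domain, full-length or DNA-binding-domain forms, were induced in cells, and zinc acetate was added for zinc-finger proteins. After purification on glutathione–Sepharose 4B and quantification by A280 or anti-GST western blot, each was applied in duplicate at 200 to 500 nM final to custom all-10-mer Agilent 4 × 180K arrays made double-stranded by primer extension. Gapped and ungapped 8-mers were scored.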

For a further test, the target named is T2, GST-ANAC019 NAC domain (Arabidopsis thaliana, UniProt Q9C932 14-162).
T2 sequence: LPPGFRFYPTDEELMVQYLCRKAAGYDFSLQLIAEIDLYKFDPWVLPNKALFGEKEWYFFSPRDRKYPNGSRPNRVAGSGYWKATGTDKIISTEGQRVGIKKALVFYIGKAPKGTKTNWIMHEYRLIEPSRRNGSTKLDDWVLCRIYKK
The conditions noted are these: protein: recombinant; tags: GST; chain copies: 2; dsDNA, one strand shown. The method, boiled down:
as §1

The target of another test is T3, GST-ANAC055(1-171) (Arabidopsis thaliana, UniProt Q9LDY8 1-171).
T3 sequence: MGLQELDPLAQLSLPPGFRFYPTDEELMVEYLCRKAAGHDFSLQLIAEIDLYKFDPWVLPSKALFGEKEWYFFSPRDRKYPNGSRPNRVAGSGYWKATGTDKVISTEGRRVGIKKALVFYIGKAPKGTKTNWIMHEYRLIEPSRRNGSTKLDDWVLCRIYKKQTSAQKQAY
The conditions noted are these: protein: recombinant; tags: GST; chain copies: 2; dsDNA, one strand shown. The method, boiled down:
as §1

The target in the next test is T4, GST-ATAF1 NAC domain (Arabidopsis thaliana, UniProt Q39013 7-158).
T4 sequence: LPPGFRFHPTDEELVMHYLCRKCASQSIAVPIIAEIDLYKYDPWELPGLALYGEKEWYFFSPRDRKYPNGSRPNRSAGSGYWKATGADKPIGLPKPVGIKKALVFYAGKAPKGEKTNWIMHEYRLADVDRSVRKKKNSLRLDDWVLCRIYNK
Conditions: protein: recombinant; tags: GST; chain copies: 2; dsDNA, one strand shown. The method, boiled down: as §1

Test [1] addresses T5, GST-ANAC092(1-285) full length (Arabidopsis thaliana, UniProt Q9FKA0 1-285).
T5 sequence: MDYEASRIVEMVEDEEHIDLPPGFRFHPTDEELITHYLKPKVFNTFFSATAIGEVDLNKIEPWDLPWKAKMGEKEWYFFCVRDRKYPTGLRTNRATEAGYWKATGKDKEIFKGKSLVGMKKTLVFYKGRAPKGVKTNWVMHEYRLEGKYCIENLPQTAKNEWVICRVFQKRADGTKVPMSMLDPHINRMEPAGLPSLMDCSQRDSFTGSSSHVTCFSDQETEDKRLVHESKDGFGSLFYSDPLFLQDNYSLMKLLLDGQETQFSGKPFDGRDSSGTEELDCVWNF
The conditions noted are these: protein: recombinant; tags: GST; chain copies: 2; dsDNA, one strand shown. The method, boiled down:
as §1

The target in the next test is T6, GST-NAP(1-166) (Arabidopsis thaliana, UniProt O49255 1-166).
T6 sequence: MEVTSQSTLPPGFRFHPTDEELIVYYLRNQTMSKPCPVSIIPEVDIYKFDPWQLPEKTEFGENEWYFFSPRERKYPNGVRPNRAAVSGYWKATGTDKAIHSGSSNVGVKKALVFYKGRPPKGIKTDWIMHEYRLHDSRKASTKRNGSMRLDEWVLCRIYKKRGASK
The conditions noted are these: protein: recombinant; tags: GST; chain copies: 2; dsDNA, one strand shown. The essentials:
as §1

For another test, the target named is T7, GST-NST2(1-184) (Arabidopsis thaliana, UniProt Q9M274 1-184).
T7 sequence: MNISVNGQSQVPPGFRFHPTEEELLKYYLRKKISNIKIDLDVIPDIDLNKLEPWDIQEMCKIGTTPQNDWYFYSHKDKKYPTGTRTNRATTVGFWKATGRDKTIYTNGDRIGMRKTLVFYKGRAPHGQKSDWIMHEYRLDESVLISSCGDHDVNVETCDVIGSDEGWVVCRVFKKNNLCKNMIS
The conditions noted are these: protein: recombinant; tags: GST; chain copies: 2; dsDNA, one strand shown. The essentials:
as §1

The next test deals with T8, GST-SND1(1-203) (Arabidopsis thaliana, UniProt Q9LPI7 1-203).
T8 sequence: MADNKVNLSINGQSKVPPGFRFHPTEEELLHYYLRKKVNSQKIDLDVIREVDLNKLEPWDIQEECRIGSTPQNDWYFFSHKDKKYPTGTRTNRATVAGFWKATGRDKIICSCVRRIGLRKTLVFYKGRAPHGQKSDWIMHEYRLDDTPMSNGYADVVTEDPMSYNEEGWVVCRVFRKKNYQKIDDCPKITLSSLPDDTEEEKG
Conditions: protein: recombinant; tags: GST; chain copies: 2; dsDNA, one strand shown. The method, boiled down:
as §1

A further test addresses T9, GST-VND3 NAC domain (Arabidopsis thaliana, UniProt Q9FH59 12-162).
T9 sequence: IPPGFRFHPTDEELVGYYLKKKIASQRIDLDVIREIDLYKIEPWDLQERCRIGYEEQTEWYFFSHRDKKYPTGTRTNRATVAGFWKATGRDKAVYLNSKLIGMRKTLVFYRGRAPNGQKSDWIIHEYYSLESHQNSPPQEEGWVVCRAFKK
The conditions noted are these: protein: recombinant; tags: GST; chain copies: 2; dsDNA, one strand shown. The essentials: as §1

A further test has as its target T10, GST-VND7 NAC domain (Arabidopsis thaliana, UniProt Q9C8W9 9-158).
T10 sequence: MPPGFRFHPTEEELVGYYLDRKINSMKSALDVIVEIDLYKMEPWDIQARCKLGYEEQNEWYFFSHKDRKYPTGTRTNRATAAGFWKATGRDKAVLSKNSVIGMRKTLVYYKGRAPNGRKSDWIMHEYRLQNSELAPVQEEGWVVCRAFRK
The conditions noted are these: protein: recombinant; tags: GST; chain copies: 2; dsDNA, one strand shown. The method, boiled down:
as §1

The target of the next test is GST-WRKY1(266-371) (Arabidopsis thaliana, UniProt Q9SI37 266-371). Conditions: protein: recombinant; tags: GST; dsDNA, one strand shown. The method, boiled down:
as §1

The next test has as its target GST-NTL6(1-168) (Arabidopsis thaliana, UniProt Q9SCK6 1-168). The conditions noted are these: protein: recombinant; tags: GST; chain copies: 2; dsDNA, one strand shown. The method, boiled down: as §1

Chain of GST-WRKY1(266-371) (Q9SI37 266-371): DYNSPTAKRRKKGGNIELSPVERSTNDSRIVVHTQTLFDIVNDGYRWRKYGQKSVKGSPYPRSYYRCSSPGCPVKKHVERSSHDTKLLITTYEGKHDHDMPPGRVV
Chain of GST-NTL6(1-168) (Q9SCK6 1-168): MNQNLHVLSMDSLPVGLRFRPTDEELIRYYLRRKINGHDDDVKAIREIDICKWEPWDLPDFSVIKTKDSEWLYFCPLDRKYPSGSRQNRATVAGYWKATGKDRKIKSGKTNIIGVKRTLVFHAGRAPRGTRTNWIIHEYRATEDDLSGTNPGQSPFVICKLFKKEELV

As for GCGTGTCA, the binding signal with GST-ANAC092(1-176) was found to be 0.331 E-score; in the test with GST-ANAC019 NAC domain, 0.231 E-score; in the test with GST-ANAC055(1-171) it was 0.195 E-score; with GST-ATAF1 NAC domain, 0.193 E-score; in test [1], 0.408 E-score; with GST-NAP(1-166), 0.186 E-score. For the same sequence, the binding signal in the test with GST-NST2(1-184) worked out at 0.0663 E-score; with GST-SND1(1-203) it was 0.0867 E-score; with GST-VND3 NAC domain it was 0.0583 E-score; with GST-VND7 NAC domain, 0.189 E-score; with GST-WRKY1(266-371) it was 0.0865 E-score.
Turning to TAGCGTGA, the binding signal in the test with GST-ANAC092(1-176) was 0.441 E-score; with GST-NTL6(1-168), 0.0555 E-score; with GST-ANAC019 NAC domain it was 0.209 E-score; with GST-ANAC055(1-171), 0.114 E-score; with GST-ATAF1 NAC domain it was 0.17 E-score; in test [1] it was 0.454 E-score. In addition, the binding signal with GST-NST2(1-184) came to 0.228 E-score; with GST-SND1(1-203) it was 0.42 E-score; with GST-VND3 NAC domain, 0.242 E-score; in the test with GST-VND7 NAC domain, 0.191 E-score; with GST-WRKY1(266-371) it was 0.0738 E-score.
For ATAACGTA, the binding signal is 0.418 E-score with GST-ANAC092(1-176); 0.119 E-score with GST-NTL6(1-168); 0.19 E-score with GST-ANAC055(1-171); 0.289 E-score with GST-ATAF1 NAC domain; 0.423 E-score in [1]; 0.187 E-score in the test with GST-NAP(1-166). For the same sequence, the binding signal with GST-NST2(1-184) is 0.37 E-score; with GST-SND1(1-203) it was 0.465 E-score; in the test with GST-VND3 NAC domain, 0.334 E-score; in the test with GST-VND7 NAC domain, 0.156 E-score; in the test with GST-WRKY1(266-371), 0.0761 E-score.
CTTGCGTC: the binding signal in the test with GST-ANAC092(1-176) is 0.337 E-score; with GST-ANAC019 NAC domain, 0.0715 E-score; with GST-ANAC055(1-171), 0.0764 E-score; with GST-ATAF1 NAC domain, 0.0507 E-score; in test [1], 0.402 E-score; with GST-NAP(1-166), 0.21 E-score. Also, the binding signal in the test with GST-NST2(1-184) was 0.106 E-score; in the test with GST-SND1(1-203), 0.162 E-score; with GST-VND3 NAC domain, 0.0748 E-score; with GST-VND7 NAC domain, 0.058 E-score; with GST-WRKY1(266-371), 0.0999 E-score.
For GCGTGTAA, the binding signal with GST-ANAC092(1-176) is 0.444 E-score; with GST-NTL6(1-168), 0.0655 E-score; with GST-ANAC019 NAC domain, 0.297 E-score; in the test with GST-ANAC055(1-171), 0.222 E-score; in the test with GST-ATAF1 NAC domain it was 0.201 E-score; in [1], 0.438 E-score. The binding signal is 0.155 E-score with GST-NAP(1-166); 0.275 E-score with GST-NST2(1-184); 0.347 E-score with GST-SND1(1-203); 0.246 E-score in the test with GST-VND3 NAC domain; 0.2 E-score with GST-VND7 NAC domain.
For the sequence GACGCAAC, the binding signal came to 0.438 E-score in the test with GST-ANAC092(1-176); 0.294 E-score with GST-ANAC019 NAC domain; 0.293 E-score in the test with GST-ANAC055(1-171); 0.282 E-score with GST-ATAF1 NAC domain; 0.457 E-score in [1]; 0.37 E-score in the test with GST-NAP(1-166). Besides, the binding signal is 0.295 E-score with GST-NST2(1-184); 0.325 E-score with GST-SND1(1-203); 0.295 E-score with GST-VND3 NAC domain; 0.259 E-score with GST-VND7 NAC domain; 0.0608 E-score with GST-WRKY1(266-371).
For GTGACGTA, the binding signal was 0.447 E-score with GST-ANAC092(1-176); 0.0989 E-score with GST-NTL6(1-168); 0.375 E-score with GST-ANAC019 NAC domain; 0.36 E-score in the test with GST-ANAC055(1-171); 0.39 E-score with GST-ATAF1 NAC domain; 0.452 E-score in test [1]. Further, the binding signal was 0.417 E-score with GST-NAP(1-166); 0.311 E-score with GST-NST2(1-184); 0.467 E-score with GST-SND1(1-203); 0.365 E-score with GST-VND3 NAC domain; 0.413 E-score with GST-VND7 NAC domain.

(Values after publication PMC4081100, “A DNA-binding-site landscape and regulatory network analysis for NAC transcription factors in Arabidopsis thaliana”.)
